Assay results reported in PubChem BioAssay AID1700 (The Scripps Research Institute Molecular Screening Center, 2009).
About 670 (0.23%) of roughly 290,000 compounds were called active.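 Rule for the calls: active = inhibition above a per-plate limit of that plate's mean compound inhibition plus 3 SD (cut at about 60% in these data); inactive = the rest.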 What follows is part of a selection rich in actives, with near analogues and random picks from the rest.

Assay: KLF5 expression inhibitors, primary screen, DLD-1 cells, luminescence (AID 1700);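 note: 0% = DMSO wells and 100% = LY294002 at 200 µM; higher means less KLF5 promoter-driven luciferase light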
Conditions: DLD-1 KLF5 promoter-luciferase reporter, at 5 µM, stronger effect = higher value

inhibition, active:
CCNC(=O)CCc1nc(-c2ccc(C(C)(C)C)cc2)no1 61.9%
CSc1nc(N(C)NC(=O)c2cccc(C)c2)c2ccccc2n1 83.5%
COc1cc(N=Cc2c(O)[nH]c3ccccc23)cc(OC)c1OC 66.8%
Cn1nccc1C(=O)NC1CCCc2c1cnn2-c1ccc(F)cc1F (centres undefined) 64.7%
COc1ccc(NC(=O)/C(Cl)=C(/Cl)S(=O)Cc2ccc(C)cc2)cn1 (centres undefined) 89%
Nc1ccc2nn(-c3ccc(Cl)cc3)nc2c1 97.7%

inhibition, inactive:
CC1CCCN(CC(=O)Nc2cc(Cl)ccc2Oc2ccccc2)C1 (centres undefined) -4.36%
CC(=O)NCC(=O)NC1CCCc2c1cnn2-c1ccccc1F (centres undefined) -24.6%
O=C(Nc1nc2ccc([N+](=O)[O-])cc2s1)c1ccc(S(=O)(=O)N2CCCc3ccccc32)cc1 -18.3%
CCCC(C(=O)n1nc(C)cc1C)C(NS(=O)(=O)c1ccc(C)cc1)c1ccccc1 (centres undefined) -5.65%
N#CCC(=O)NC1CCC(CC2CCC(NC(=O)CC#N)CC2)CC1 (centres undefined) -13.8%
O=C(CCn1nnnc1CN1CCOCC1)N1CCC(c2ccccc2Cl)C1 (centres undefined) -1.39%
CCCCCCn1c(CN2CCCCC2)nc2c1c(=O)n(C)c(=O)n2C 0.95%
CCOc1ccc(Cn2nnc(C(=O)NCc3ccccc3)c2N)cc1 -14.8%
COc1ccc(NC(=O)c2cc(-c3ccc(C)cc3)on2)cc1 -28.2%
Cc1cccc(OCC(=O)Nc2ccc(NC(=O)c3ccco3)c(C)c2)c1 -14.3%
O=C(NCCc1ccc(Cl)cc1)C1CCCN1C(=O)NCc1ccccc1 (centres undefined) -14.2%
CC(=O)c1ccc(N2Cc3ccccc3C2)cc1 -125%
CC(NC(=O)c1cc2cc(Cl)ccc2oc1=N)c1ccccc1 (centres undefined) -15.5%
COc1cccc(-c2nc(CS(=O)CC(=O)NCc3ccc(F)cc3)c(C)o2)c1 (centres undefined) -11.1%
CC(C)c1ccc(NC(=O)Cn2ncc3ccccc32)cc1 -106%
COc1ccccc1C(=O)NC(=S)NC12CC3CC(CC(C3)C1)C2 -5.49%
N#CCSc1nc(-c2ccccc2)nc2ccc(F)cc12 -32.8%
Cc1ccc(S(=O)(=O)N2CCN(C(=O)CSc3cc(C)ccc3C)CC2)c(C)c1 -17.8%
CC[C@]1(c2ccccc2OC)C(=O)N(C(=O)OC)N1C(=O)OC -7.14%
CCC(C(=O)NCc1cccnc1)n1nc(C)c2sc3ccccc3c2c1=O (centres undefined) -24.5%
Cc1cc(Oc2ccc(Cl)cc2)nc(SCC(=O)c2ccccc2)n1 -18.8%
C=CCc1ccccc1OCC(=O)N/N=C/c1ccccc1OCC -10.7%
COc1ccccc1N1CCN(C(=O)c2cc(=O)c3cc(C)ccc3o2)CC1 15.1%
